Test results from the supplement of paper PMC12350171.
Counter-ions that a name gives are not always drawn.

Columns and labels:
Settings in all cases: 20 µM
Shigella flexneri = assay: growth AUC normalised to DMSO control (fraction of control); higher = less growth inhibition, active = hit call of the paper
Outline: (§1)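 For the AUC endpoint, growth curves were integrated by the trapezoidal rule up to the exponential-to-stationary transition and normalised to DMSO controls on the same plate. The curves came from OD578 readings taken hourly for 24 h, in three biological replicates. Pathogens had been passaged anaerobically twice and inoculated at an OD578 of 0.01 into pre-reduced mGAM plates carrying 20 μM compound and 1% DMSO, sealed with breathable membranes. Medium for Haemophilus parainfluenzae also contained hemin and NAD.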

Vibrio cholerae = assay: as above
Outline: as §1

[1] = tested on: Yersinia pseudotuberculosis; assay: as above
Outline: as §1

P. vulgatus RND KO = assay: growth AUC normalised to DMSO control (median) (fraction of control); higher = less growth inhibition, active = hit call of the paper
Outline: (§2)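 Each strain went through two overnight passages under anaerobic conditions before growth in mGAM in 96-well plates, starting at OD578 0.01, with each compound from the approved-drug library at 20 μM and 1% DMSO. Inside an anaerobic incubator, OD578 was recorded every hour for 24 h. Growth curves were cut off at entry into stationary phase, and the area under the curve was calculated by the trapezoidal rule and normalised to vehicle wells on the same plate. Reported values are medians of three biological replicates.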

P. vulgatus WT = assay: as above
Outline: as §2

[2] = tested on: S. enterica typhimurium WT; assay: as above
Outline: as §2

[3] = tested on: S. enterica typhimurium tolC KO; assay: as above
Outline: as §2

[4] = tested on: Salmonella enterica typhimurium; assay: growth AUC normalised to DMSO control (fraction of control); higher = less growth inhibition, active = hit call of the paper
Outline: as §1

Measured: growth AUC normalised to DMSO control
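Wherever growth AUC normalised to DMSO control (median) is given: active when median AUC fell below 0.1.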

CCn1cc(C(=O)O)c(=O)c2cnc(N3CCNCC3)nc21 [Pipemidic acid]
inactive: P. vulgatus RND KO 1.02 | P. vulgatus WT 0.996 | [2] 0.107
active: Shigella flexneri 0.113 | Vibrio cholerae 0.0338 | [1] 0.0731 | [3] 0.04

Cn1c(=O)c2[nH]cnc2n(C)c1=O [Aminophylline]
inactive: Shigella flexneri 1.03 | Vibrio cholerae 1.03 | [1] 0.979 | P. vulgatus RND KO 1.03 | P. vulgatus WT 1.05 | [2] 0.993 | [3] 1.01

Cc1onc(-c2ccccc2Cl)c1C(=O)N[C@@H]1C(=O)N2[C@@H]1SC(C)(C)[C@@H]2C(=O)O [Cloxacillin sodium salt]
active: [3] 0.0356
inactive: [4] 1.01 | Shigella flexneri 1 | Vibrio cholerae 0.99 | [1] 1.01 | [2] 0.994

O=C(O)c1cccnc1 [Niacin]
inactive: Shigella flexneri 1.02 | Vibrio cholerae 1.06 | [1] 0.993 | P. vulgatus RND KO 1.05 | P. vulgatus WT 1.09 | [2] 1.02 | [3] 0.985

CCOc1ccc2ccccc2c1C(=O)N[C@@H]1C(=O)N2[C@@H]1SC(C)(C)[C@@H]2C(=O)O [Nafcillin sodium salt monohydrate]
inactive: [4] 0.981 | Shigella flexneri 0.973 | Vibrio cholerae 0.96 | [1] 0.967 | [2] 1

O=c1[nH]c(=O)n([C@H]2C[C@H](O)[C@@H](CO)O2)cc1I [Idoxuridine]
active: [4] 0.909 | Shigella flexneri 0.861
inactive: Vibrio cholerae 0.992 | [1] 0.984 | P. vulgatus RND KO 1.01 | P. vulgatus WT 1.05 | [2] 0.936 | [3] 0.933

CCN(CCCc1ccccc1)CCCc1ccccc1 [Alverine citrate salt]
inactive: [4] 0.985 | Shigella flexneri 0.966 | [1] 0.971 | P. vulgatus RND KO 1.02 | P. vulgatus WT 1.03 | [2] 1 | [3] 0.961
active: Vibrio cholerae 0.841

O=C(O)[C@H]1/C(=C/CO)O[C@@H]2CC(=O)N21 [Clavulanate potassium salt]
inactive: [4] 1.01 | Shigella flexneri 1.03 | Vibrio cholerae 1.08 | [1] 1.03 | P. vulgatus WT 1.12 | [2] 0.995 | [3] 0.999

Cc1onc(-c2c(F)cccc2Cl)c1C(=O)N[C@@H]1C(=O)N2[C@@H]1SC(C)(C)[C@@H]2C(=O)O [Flucloxacillin sodium]
inactive: [4] 0.993 | Shigella flexneri 1.01 | Vibrio cholerae 0.999 | [1] 0.989 | P. vulgatus WT 0.132 | [2] 1.02
active: [3] 0.0123

CN1CCN(c2c(F)cc3c(=O)c(C(=O)O)cn(CCF)c3c2F)CC1 [Fleroxacin]
active: Shigella flexneri 0.0225 | Vibrio cholerae 0.0321 | [1] 0.0196 | [2] 0.00801 | [3] 0.00549
inactive: P. vulgatus RND KO 0.727 | P. vulgatus WT 0.585

O=C(CCNNC(=O)c1ccncc1)NCc1ccccc1 [Nialamide]
inactive: [4] 0.997 | Shigella flexneri 1.02 | Vibrio cholerae 1.05 | [1] 1.01 | P. vulgatus RND KO 0.995 | P. vulgatus WT 1.04 | [2] 0.999 | [3] 1.01

CCOC(=O)O[C@]1(C(=O)COC(=O)CC)CC[C@H]2[C@@H]3CCC4=CC(=O)C=C[C@]4(C)[C@H]3[C@@H](O)C[C@@]21C [Prednicarbate]
inactive: [4] 1.01 | Shigella flexneri 1.03 | [1] 1 | P. vulgatus RND KO 1 | P. vulgatus WT 1.04 | [2] 0.992 | [3] 0.967

CCC1(c2ccccc2)C(=O)NCNC1=O [Primidone]
inactive: Shigella flexneri 0.971 | Vibrio cholerae 0.976 | [1] 0.951 | P. vulgatus RND KO 1 | P. vulgatus WT 1 | [2] 1 | [3] 0.997

Cc1cc(N)c2ccccc2[n+]1CCCCCCCCCC[n+]1c(C)cc(N)c2ccccc21 [Dequalinium dichloride]
inactive: [4] 0.989 | Shigella flexneri 0.939 | Vibrio cholerae 0.96 | [3] 0.503
active: [1] 0.932 | P. vulgatus RND KO 0.0354 | P. vulgatus WT 0.0484

CC(C)NC[C@H](O)COc1cccc2ccccc12 [(S)-(-)-Propranolol hydrochloride]
inactive: Shigella flexneri 0.997 | Vibrio cholerae 1.01 | [1] 0.996 | P. vulgatus RND KO 1.04 | P. vulgatus WT 1.06 | [2] 0.989 | [3] 0.986

CNCC(O)c1ccc(O)c(O)c1 (stereo not drawn) [Racepinephrine hydrochloride]
inactive: [4] 1.03 | Shigella flexneri 1.02 | Vibrio cholerae 1.09 | [1] 1.04 | P. vulgatus RND KO 1.01 | P. vulgatus WT 1 | [2] 1.01 | [3] 1

CC(=O)Oc1ccc(C(c2ccc(OC(C)=O)cc2)c2ccccn2)cc1 [Bisacodyl]
inactive: Shigella flexneri 1.01 | Vibrio cholerae 0.991 | [1] 1.01 | P. vulgatus RND KO 1.02 | P. vulgatus WT 1.04 | [2] 1.01 | [3] 1.01

CN(c1nccc(=O)[nH]1)C1CCN(c2nc3ccccc3n2Cc2ccc(F)cc2)CC1 [Mizolastine]
inactive: [4] 1.02 | Shigella flexneri 1.04 | Vibrio cholerae 1.02 | [1] 1.01 | P. vulgatus RND KO 0.929 | P. vulgatus WT 0.921 | [2] 1.01 | [3] 0.906

CCC(=O)OCC(=O)[C@@]1(OC(=O)CC)[C@@H](C)C[C@H]2[C@@H]3CCC4=CC(=O)C=C[C@]4(C)[C@@]3(Cl)[C@@H](O)C[C@@]21C [Beclomethasone dipropionate]
inactive: [4] 0.99 | Shigella flexneri 0.956 | Vibrio cholerae 0.965 | [1] 1.01 | P. vulgatus WT 0.972 | [2] 1.01 | [3] 0.975

CC(=O)Nc1ccc(OCC(O)CNC(C)C)cc1 (stereo not drawn) [Practolol]
inactive: [4] 1 | Shigella flexneri 1.03 | Vibrio cholerae 1.02 | [1] 1.01 | P. vulgatus RND KO 1.02 | P. vulgatus WT 1.06 | [2] 1.02 | [3] 1.02

N[C@@H](Cc1ccc(O)c(O)c1)C(=O)O [Levodopa]
inactive: Shigella flexneri 1 | Vibrio cholerae 0.991 | [1] 0.99 | P. vulgatus RND KO 1.01 | P. vulgatus WT 0.996 | [2] 0.973 | [3] 0.996

CN/C(=N\CCSCc1nc[nH]c1C)NC#N [Cimetidine]
inactive: Shigella flexneri 0.992 | Vibrio cholerae 1 | [1] 1 | P. vulgatus RND KO 0.995 | P. vulgatus WT 1.02 | [2] 1 | [3] 0.996

CC(C)n1c(/C=C/C(O)CC(O)CC(=O)O)c(-c2ccc(F)cc2)c2ccccc21 (stereo not drawn) [Fluvastatin sodium salt]
inactive: [4] 0.985 | Shigella flexneri 0.995 | Vibrio cholerae 0.997 | [1] 0.996 | P. vulgatus RND KO 1 | P. vulgatus WT 1 | [2] 1 | [3] 0.931

C[C@]1(Cn2ccnn2)[C@H](C(=O)O)N2C(=O)C[C@H]2S1(=O)=O [Tazobactam]
inactive: [4] 0.986 | Shigella flexneri 0.976 | Vibrio cholerae 0.972 | [1] 0.99 | P. vulgatus WT 0.57 | [2] 0.99 | [3] 1

C1CCC(C(CC2CCCCN2)C2CCCCC2)CC1 (stereo not drawn) [Perhexiline maleate]
inactive: [4] 0.983 | Shigella flexneri 0.977 | Vibrio cholerae 0.931 | [1] 1.01 | P. vulgatus RND KO 0.915 | P. vulgatus WT 0.954 | [2] 0.994 | [3] 0.945

CC(C)NC[C@@H](O)COc1cccc2ccccc12 [(R) Propranolol hydrochloride]
inactive: Shigella flexneri 1.02 | Vibrio cholerae 1.02 | [1] 0.999 | P. vulgatus RND KO 0.978 | P. vulgatus WT 0.988 | [2] 0.984 | [3] 0.983

C[C@@H](O)[C@H]1C(=O)N2C(C(=O)O)=C(SCCNC=N)C[C@H]12 [Imipenem]
inactive: [4] 1.02 | Vibrio cholerae 1 | [1] 0.967 | [2] 1 | [3] 0.996
active: Shigella flexneri 0.63
